G9a inh: G9a (human) methyltransferase inhibition | Q96KQ7 | G9a H3K9 monomethylation, AlphaScreen, 2 h | Potency, µM (doses to about 102 µM), usual class: inhibitors | 350,000 tested, 8.8% active; further: nearly all actives have a fitted effect of over 75% in size
Target sequence (Q96KQ7 913-1193 limits assumed): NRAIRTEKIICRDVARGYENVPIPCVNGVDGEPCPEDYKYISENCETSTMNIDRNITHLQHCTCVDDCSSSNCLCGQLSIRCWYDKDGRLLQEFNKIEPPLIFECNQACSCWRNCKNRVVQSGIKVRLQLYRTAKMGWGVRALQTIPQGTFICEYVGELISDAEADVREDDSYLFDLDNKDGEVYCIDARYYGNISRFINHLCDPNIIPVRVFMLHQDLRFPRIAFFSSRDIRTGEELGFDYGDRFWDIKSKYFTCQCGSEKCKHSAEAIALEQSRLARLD
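Enzyme 20 nM + cpd, 15 min RT; add b-H3K9 pep 500 nM / SAM 20 uM; 2 h RT; anti-H3K9me1 Ab 0.5 ug/mL + SA donor / anti-rabbit acceptor beads 20 ug/mL each, 10 min; AlphaScreen read.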
HP1b chromo inh: inhibitors of HP1-beta chromodomain binding to methylated histone tails | AID 540317 | P83916 | Potency, µM (highest dose often 114 µM), actives largely listed as inhibitors | 390,000 tested, 0.56% active | AlphaScreen HP1-beta / biotin-H3K9me3 peptide binding; further: nearly all actives have a fitted effect of over 70% in size
Target sequence (P83916 whole entry, looked up): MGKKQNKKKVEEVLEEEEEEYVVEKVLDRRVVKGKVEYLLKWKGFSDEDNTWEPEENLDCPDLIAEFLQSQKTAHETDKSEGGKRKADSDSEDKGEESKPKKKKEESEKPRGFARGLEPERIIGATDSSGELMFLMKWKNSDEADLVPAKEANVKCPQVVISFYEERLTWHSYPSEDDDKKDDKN
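AlphaScreen: HP1-beta (50 nM) preformed 30 min with biotin-H3(1-18)K9me3 peptide (50 nM) in PBS pH 7.4, 0.01% Tween-20. Compound added for 30 min at RT, then streptavidin donor/nickel chelate acceptor beads (10 ug/mL) for 30 min.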
JMJD2A Tudor: JMJD2A Tudor domain (human) inhibition; Potency, µM (titrated, usually from 114 µM), most hits filed as inhibitors; 390,000 tested, 4.4% active; AID 504339; AlphaScreen JMJD2A-Tudor / H3K4me3 peptide binding; O75164; further: nearly all actives have a fitted effect of over 50% in size
BAZ2B block: inhibitors of human BAZ2B bromodomain | Potency, µM (doses to about 114 µM), usual class: inhibitors | AID 504333 | AlphaScreen BAZ2B-H3K14Ac peptide displacement | Q9UIF8 | 360,000 tested, 4.4% active; further: nearly all actives have a fitted effect of over 60% in size
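AlphaScreen displacement: compounds (up to 110uM) incubated 30 min at room temperature with a preformed 50 nM BAZ2B/50 nM biotinylated H3K14Ac peptide complex in PBS pH 7.4 with Tween-20. Donor and acceptor beads at 10 ug/mL final added, 20 min light-protected before reading.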
Sfp PPTase inh: blocks B. subtilis Sfp PPTase activity; Q9F4F7; Biochemical Sfp PPTase activity, qHTS; Potency, µM, hits mostly inhibitors; 310,000 tested, 3.5% active;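 further: the enzyme is Sfp with the accession as filed and its product quenches rhodamine fluorescence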
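Reaction rates are the 30-min fluorescence difference (ex 525, em 598 nm) in wells containing 15 nM Sfp, 5 uM rhodamine-CoA and 12.5 uM BHQ-2-YbbR at pH 7.6 with 10 mM MgCl2.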
L3MBTL1 inh: L3MBTL1 (human) inhibition. Q9Y468. Potency, µM (titrated, usually from 57.1 µM), actives largely listed as inhibitors. AlphaScreen L3MBTL1–H3K9me1 peptide binding. 230,000 tested, 0.66% active; further: nearly all actives have a fitted effect of over 60% in size
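Displacement of a biotinylated histone H3(1-15) peptide monomethylated at Lys9 (75 nM) from L3MBTL1 (50 nM) was measured by AlphaScreen after a 30 min room-temperature compound incubation; cefsulodin titration served as intraplate control.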
Large screens that a line does not name were inactive; ! = not active in a repeat. In the library only some 12% were active in any assay of this set; here they are far more common. The call rests on the fitted dose curve; in most records, active means well fitted curve in the direction sought with a large enough effect; inconclusive means small, poorly fitted or top-dose-only effect, or another doubt; inactive means no such curve, though single readings can be large; an effect the other way counts as inactive or inconclusive.

CC1CCCC(C)N1/N=C/c1ccccc1F (configuration not stated)	G9a inh 3.2µM, HP1b chromo inh inconclusive, JMJD2A Tudor 3.2µM, BAZ2B block 50µM, Sfp PPTase inh 50µM (no result: L3MBTL1 inh)
Cn1cc([C@@H]2C[C@H]3CN(Cc4cccc(Cl)c4)C(=O)[C@]34CCCN24)c2ccccc21	G9a inh 50µM
COc1cccc2c1C(=O)c1c(O)c3c(c(O)c1C2=O)C[C@](O)(C(=O)CO)C[C@H]3O[C@@H]1C[C@H](N)[C@H](O)[C@H](C)O1	G9a inh inconclusive (no result: HP1b chromo inh, JMJD2A Tudor, BAZ2B block, L3MBTL1 inh)
Cc1cccc(C)c1NC(=O)CCCSc1nnc(-c2ccco2)o1	none
Cc1ccc(S(=O)(=O)N2CCN(C(=O)CC(C)C)CC2)cc1	none
CCCSCCCNC(=O)C1CCN(c2nn3cc(-c4ccc(F)cc4)nc3s2)CC1	JMJD2A Tudor inconclusive, BAZ2B block inconclusive (no result: Sfp PPTase inh, L3MBTL1 inh)
N[C@@H](Cc1cnc[nH]1)C(=O)O	G9a inh 6µM!, Sfp PPTase inh inconclusive (no result: HP1b chromo inh, JMJD2A Tudor, BAZ2B block, L3MBTL1 inh)
COc1cccc(N2C(=O)CSC23C(=O)N(CC(=O)Nc2cc(C)ccc2C)c2ccccc23)c1 (configuration not stated)	none (no result: Sfp PPTase inh, L3MBTL1 inh)
COc1ccc(NC(=O)C(=O)NCC2(c3ccccc3)CCCC2)c(OC)c1	none (no result: Sfp PPTase inh, L3MBTL1 inh)
COC(=O)c1c(C)n(-c2ccc(OC)cc2)c2ccc(O)cc12	G9a inh inconclusive, JMJD2A Tudor inconclusive, BAZ2B block inconclusive, Sfp PPTase inh 44.7µM
O=C(CSCc1cnn(-c2ccccc2)c1-n1cccc1)NCC1CCCO1 (configuration not stated)	G9a inh 50µM (no result: L3MBTL1 inh)
Cn1cnnc1SCC(=O)c1ccco1	G9a inh 45µM
CCOc1ccc(CC(=O)NC2CC(=O)N(c3ccc4c(c3)OCCO4)C2)cc1 (configuration not stated)	none (no result: Sfp PPTase inh, L3MBTL1 inh)
COc1ccc([C@H]2OCC3C2CO[C@@H]3c2ccc(OC)c(OC)c2)cc1OC (some centres not stated)	none (no result: G9a inh, HP1b chromo inh, JMJD2A Tudor, BAZ2B block, L3MBTL1 inh)
CCC(C(=O)NC1CCCCC1)n1c(SCc2cccc(F)c2)nc2ccncc21 (configuration not stated)	G9a inh inconclusive
Cc1cc(NC(=O)CSc2nnc3ccc(-c4ccc(F)cc4)nn23)no1	G9a inh 50µM (no result: Sfp PPTase inh)
Cc1ccc(OCc2ccc(C(=O)N3CCOCC3)cc2)cc1C	G9a inh inconclusive, Sfp PPTase inh 35µM
CC1(C)Cc2c(C#N)c(SCC(=O)c3ccccc3)nc(N3CCOCC3)c2CO1	G9a inh 22µM, JMJD2A Tudor 63µM, Sfp PPTase inh 14µM
O=C(c1ccc2c(c1)CCN2S(=O)(=O)c1ccc(Cl)cc1)N1CCN(c2ccc(F)cc2)CC1	none (no result: Sfp PPTase inh, L3MBTL1 inh)
Cc1ccc(N(CC(=O)N=Nc2c(O)[nH]c3ccccc23)S(C)(=O)=O)c(C)c1	JMJD2A Tudor inconclusive (no result: L3MBTL1 inh)
c1cncc(-c2nc(-c3ccc4c(c3)OCCO4)cs2)c1	none (no result: L3MBTL1 inh)
COc1cc(/C=C2/C(C)=C(C#N)c3nc(N)c(C#N)c(C)c32)ccc1OCC(=O)O	BAZ2B block 44.7µM, Sfp PPTase inh inconclusive, L3MBTL1 inh inconclusive (no result: G9a inh)
O=C(c1ccccc1)N1CCN(Cc2ccccc2Br)CC1	G9a inh inconclusive, HP1b chromo inh inconclusive, JMJD2A Tudor 5µM, BAZ2B block 50µM
COc1ccc(CNC(=O)C(C)Sc2ccc(S(=O)(=O)N3CCOCC3)cn2)cc1 (configuration not stated)	G9a inh 32µM (no result: Sfp PPTase inh)
Cc1ccccc1OCC(=O)Nc1ccc(S(=O)(=O)N(Cc2ccccc2)c2ccccc2)cc1	JMJD2A Tudor 79.4µM (no result: Sfp PPTase inh, L3MBTL1 inh)
COc1ccc(Cl)cc1NC(=O)CSc1cn(CC(=O)N2CCCCCC2)c2ccccc12	G9a inh inconclusive (no result: Sfp PPTase inh, L3MBTL1 inh)
Cc1ccc(CNC(=O)c2ccc(-n3cccc3)cc2)cc1	G9a inh inconclusive, HP1b chromo inh 22.4µM, JMJD2A Tudor 39.8µM, BAZ2B block 25.1µM (no result: L3MBTL1 inh)
COc1ccc(NC(=O)C2CCC(CNS(=O)(=O)c3ccc(Br)s3)CC2)c(OC)c1 (configuration not stated)	none (no result: Sfp PPTase inh, L3MBTL1 inh)
O=C(COc1c(Br)cc(Br)c2cccnc12)Nc1ccccc1F	G9a inh 45µM, BAZ2B block 50µM
O=C(CSc1nnc(Cc2cc(=O)[nH]c(=O)[nH]2)n1-c1ccc(Cl)cc1)NC1CCCC1	G9a inh 40µM
CCOc1ccc(CCNC(=O)c2cnc3sc(N4CCCCC4)nn3c2=O)cc1	none (no result: Sfp PPTase inh, L3MBTL1 inh)
COc1ccc(CNc2nc3c(c(=O)n(C)c(=O)n3C)n2Cc2ccccc2Cl)cc1	none (no result: Sfp PPTase inh, L3MBTL1 inh)
CCOc1ccc(OCC)c(NC(=O)CCC(=O)N2CCOc3ccccc32)c1	none (no result: Sfp PPTase inh, L3MBTL1 inh)
CC1CCN(c2ccc(NC(=O)C3CCCN3S(=O)(=O)c3ccc(F)cc3)cc2)CC1 (configuration not stated)	G9a inh 10µM, HP1b chromo inh inconclusive, JMJD2A Tudor 40µM, BAZ2B block 45µM (no result: Sfp PPTase inh)
COc1cccc2c1Oc1ncccc1N(C(=O)Nc1cccc(Cl)c1)C2	none (no result: Sfp PPTase inh, L3MBTL1 inh)
O=C(NNC(=O)c1cccnc1)NC1CCCCC1	none (no result: L3MBTL1 inh)
CCOc1ccc(NC(=O)CSC2=Nc3ccccc3C3=NC(CC(=O)NCc4ccccc4OC)C(=O)N23)cc1 (configuration not stated)	none (no result: Sfp PPTase inh, L3MBTL1 inh)
Cc1ccc(NC(=O)CCNS(=O)(=O)c2ccc3c(c2)CCN3C(=O)C2CC2)c(Cl)c1	none (no result: Sfp PPTase inh, L3MBTL1 inh)
